The text below walks through data of the supplement of paper PMC9135407.

Where “and” joins values, the source holds several entries; their conditions need not be identical. Equal values may be shown once. Where a name gives a salt, the structure may show the parent alone. Out of some 5,800 compounds screened, about 620 (11%) showed activity. This excerpt belongs to a sample that is enriched for actives. A number with no mark means an inactive call.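 Rule for the calls: active = score above a cut-off or among the top three wells of a plate; in these data no inactive exceeds 0.85.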 A value given as a limit tells only on which side of the number the result lay.

This assay concerns primary human hepatic stellate cells (donor 1). The experiment in a line: scaled lipid accumulation score (0 = DMSO-like, 1 = nortriptyline-like); higher = stronger HSC inactivation (lipid re-accumulation), active = hit call of the paper. Conditions: 48 h.
Where [1] appears, read: library stock concentration: 10 mM.
Setting [2] is: library stock concentration: 1 mM.
Setting [3] is: library stock concentration: 3.33 mM.
Setting [4] is: library stock concentration: 80 uM.
Setting [5] is: library stock concentration: 400 uM.
The mark [6] stands for this setting: library stock concentration: 2 mM.

Consider `O=C1CC2(CCCC2)CC(=O)N1CCNCC1COc2ccccc2O1` (stereo not given), for which, under setting [1], the “scaled lipid accumulation score” value is ≤ 0 and 0.017.
Regarding `CCCCC1C(=O)CCC2C(CC=CCCCC(=O)O)C(=O)CC12` (stereo not given) [Bicyclo Prostaglandin E2], the “scaled lipid accumulation score” value under setting [2] was no more than 0.
For the compound `C=C(NC(=O)C(=C)NC(=O)c1csc(C2=N[C@@H]3c4csc(n4)[C@H]4NC(=O)c5csc(n5)[C@H]([C@](C)(O)[C@@H](C)O)NC(=O)[C@H]5CSC(=N5)/C(=C/C)NC(=O)[C@H]([C@@H](C)O)NC(=O)c5csc(n5)[C@]3(CC2)NC(=O)[C@H](C)NC(=O)C(=C)NC(=O)[C@H](C)NC(=O)[C@H]([C@@H](C)CC)N[C@@H]2C=Cc3c([C@H](C)O)cc(nc3[C@H]2O)C(=O)O[C@@H]4C)n1)C(N)=O` [Thiostrepton], the “scaled lipid accumulation score” value was 1.19 (active).
Take `COP(=O)(OC)OC(c1ccc(Cl)cc1)P(=O)(OC)OC` (stereo not given): under setting [1], the “scaled lipid accumulation score” value was no more than -0.001.
`COc1cc(C[C@H]2COC(=O)[C@@H]2Cc2ccc(O)c(OC)c2)ccc1O` [Matairesinol]: the “scaled lipid accumulation score” value under setting [2] was no more than 0.
On to `CC1(C)CC(=O)c2c(ccc(C(=O)CC(N)CO)c2N)O1` (stereo not given), for which the “scaled lipid accumulation score” value under setting [1] was 1.03 (active).
Consider `CO/N=C(\C(=O)N[C@@H]1C(=O)N2C(C(=O)O)=C(CSc3nc(=O)c(O)nn3C)CS[C@H]12)c1csc(N)n1` [Ceftriaxone sodium], for which the “scaled lipid accumulation score” value under setting [1] is no more than 0.
`CO/N=C(\C(=O)N[C@@H]1C(=O)N2C(C(=O)O)=C(CSc3nc(=O)c(O)nn3C)CS[C@H]12)c1csc(N)n1` [Ceftriaxone sodium trihydrate]: the “scaled lipid accumulation score” value by setting is: (library stock concentration: 3.1 mM) no more than 0; under setting [1], ≤ -0.027 and 0.254.
On to `N#Cc1c(-c2ccccc2)no[n+]1[O-]` [Furoxan], for which, under “library stock concentration: 26.7 mM”, the “scaled lipid accumulation score” value was 1 (active).
Take `CCCCCC[C@@H]([C@@H](C)O)n1cnc2c(N)ncnc21` (racemic): under “library stock concentration: 18 mM”, the “scaled lipid accumulation score” value is 0.052.
Take `CC1(C)CCC(CN2CCN(c3ccc(C(=O)NS(=O)(=O)c4ccc(NCC5CCOCC5)c([N+](=O)[O-])c4)c(Oc4cnc5[nH]ccc5c4)c3)CC2)=C(c2ccc(Cl)cc2)C1`: the “scaled lipid accumulation score” value is no more than -0.009 under setting [3] and no more than 0 under setting [1].
On to `O=C1c2ccccc2-c2nc3nnnn3nc21` [PDK1/Akt/Flt Dual Pathway Inhibitor], for which the “scaled lipid accumulation score” value under setting [3] was 0.462.
For `O=S(c1ccccc1)c1ccc2nnnn2n1` (stereo not given), the “scaled lipid accumulation score” value under setting [1] was 1.3 (active).
Consider `COC(=O)C1=CO[C@@H](O)[C@@H]2C(CO)=CC[C@H]12` [Genipin], for which the “scaled lipid accumulation score” value by setting is: under setting [3], no more than 0; under setting [1], 0.019 and ≤ -0.028.
Consider `CC(C)(C)C(=O)Oc1ccc(S(=O)(=O)Nc2ccccc2C(=O)NCC(=O)O)cc1` [Sivelestat sodium salt hydrate], for which, under setting [1], the “scaled lipid accumulation score” value is no more than -0.055.
Regarding `O=C(NOCC1CC1)c1cc(Br)c(F)c(F)c1Nc1ccc(I)cc1Cl`, the “scaled lipid accumulation score” value under setting [1] was no more than 0.
The same measure, in the same setting: in the case of `Br.NC(=O)C(c1ccccc1)(c1ccccc1)[C@@H]1CCN(CCc2ccc3c(c2)CCO3)C1` [Darifenacin HBr] it was 1.03 (active); in that of `Br.NC(=O)C(c1ccccc1)(c1ccccc1)[C@@H]1CCN(CCc2ccc3c(c2)CCO3)C1`, 0.88 (active).
For `NC(=O)C(c1ccccc1)(c1ccccc1)[C@@H]1CCN(CCc2ccc3c(c2)CCO3)C1` [Darifenacin HBr], under setting [3], the “scaled lipid accumulation score” value is no more than 0.
For `NC(=O)C(c1ccccc1)(c1ccccc1)[C@@H]1CCN(CCc2ccc3c(c2)CCO3)C1`, the “scaled lipid accumulation score” value under setting [1] is 0.413.
In the case of `c1ccc(C(O[C@@H]2CCCN(CCc3ccc4c(c3)OCO4)C2)c2ccccc2)cc1` [Zamifenacin fumarate], under setting [1], the “scaled lipid accumulation score” value is 0.194.
For the compound `CC(C)(C(=O)O)c1ccc(C(O)CCCN2CCC(C(O)(c3ccccc3)c3ccccc3)CC2)cc1` (stereo not given) [Fexofenadine HCl], the “scaled lipid accumulation score” value was no more than 0. For the same compound, under setting [3], the “scaled lipid accumulation score” value is no more than 0. For the same compound, the “scaled lipid accumulation score” value under setting [1] was 0.057.
As to `CC(C)(C(=O)O)c1ccc(C(O)CCCN2CCC(C(O)(c3ccccc3)c3ccccc3)CC2)cc1` (stereo not given), the “scaled lipid accumulation score” value under setting [1] was no more than 0.
Still for that read-out and setting: the result for `CC(C)(C(=O)O)c1ccc(C(O)CCCN2CCC(C(O)(c3ccccc3)c3ccccc3)CC2)cc1` (stereo not given) [Fexofenadine hydrochloride] reads ≤ -0.07 and 0.008.
Turning to `OC(CCN1CCCC1)(c1ccccc1)C1CCCCC1` (stereo not given) [Procyclidine hydrochloride], the “scaled lipid accumulation score” value was 0.092. The “scaled lipid accumulation score” value (library stock concentration: 6.2 mM) is 0.569. For the same compound, under setting [1], the “scaled lipid accumulation score” value was 0.484.
Consider `CCCC(=O)Oc1ccc2[nH]c(C(=O)c3cc4ccccc4[nH]3)cc2c1` [PDGF Receptor Tyrosine Kinase Inhibitor II], for which the “scaled lipid accumulation score” value under setting [3] is no more than 0.
`CC(C)(C)OC(=O)N1CCC(OCc2nc(-c3ccncc3)no2)CC1`: the “scaled lipid accumulation score” value under setting [2] is 0.013.
Consider `N#Cc1ccc(NCCNCC(=O)N2CCC[C@H]2C#N)nc1` [NVP DPP 728 dihydrochloride], for which, under setting [1], the “scaled lipid accumulation score” value was no more than 0.
For the compound `CN1CC[C@]23c4ccccc4N[C@H]1[C@]21CCN(C)[C@H]3Nc2ccccc21` [Calycanthine], the “scaled lipid accumulation score” value is 0.246.
Regarding `CCCC/C=C\CCCCCCCC(=O)OC` [Myristoleic Acid methyl ester], the “scaled lipid accumulation score” value under setting [2] is no more than 0.
`Cn1cnc(=N)c2[nH]cnc21` [3-Methyladenine]: the “scaled lipid accumulation score” value under setting [3] is no more than 0 and the “scaled lipid accumulation score” value under setting [1] is no more than 0.
As for `CCCCC/C=C\C\C=C/C=C/C=C/[C@@H](SC[C@H](NC(=O)CC[C@H](N)C(=O)O)C(=O)NCC(=O)O)[C@@H](O)CCCC(=O)O` [Leukotriene C4], where the note is “library stock concentration: 100 uM”, the “scaled lipid accumulation score” value is no more than -0.021.
As for `Fc1ccc(C(OCCCc2cnc[nH]2)c2ccc(F)cc2)cc1`, the “scaled lipid accumulation score” value under setting [1] was 0.81.
Same read-out and setting: in the case of `Cc1nc2c(c(=O)[nH]1)CSCC2` it was no more than -0.001.
For `CCCCC/C=C\C/C=C\C/C=C\C/C=C\CCCC(=O)O[C@H](COCCCCCCCCCCCCCCCC)COP(=O)([O-])OCC[N+](C)(C)C` [Arachidonoyl-PAF], the “scaled lipid accumulation score” value under setting [2] was no more than -0.021.
With `O=C1Cc2c([nH]c3ccc(Br)cc23)-c2ccccc2N1` [Kenpaullone], the “scaled lipid accumulation score” value is, setting by setting: under setting [2], no more than 0; under setting [3], no more than 0; under setting [1], ≤ -0.055 and 0.348.
As for `CN1C(=O)/C(=C2\Nc3ccccc3\C2=N\O)c2ccc(Br)cc21` [GSK-3 Inhibitor IX, Control, MeBIO], under setting [3], the “scaled lipid accumulation score” value is 1.07 (active).
In the case of `COC(=O)C(N)CS` (stereo not given) [Mecysteine hydrochloride], the “scaled lipid accumulation score” value under setting [1] was no more than 0.
Take `O=C(O)CCC/C=C\C[C@@H]1[C@@H](/C=C/[C@@H](O)C2Cc3ccccc3C2)[C@@H](F)C[C@@H]1O`: the “scaled lipid accumulation score” value under setting [2] was no more than 0.
On to `CC(=O)OCC1=C(C(=O)O)N2C(=O)[C@@H](NC(=O)CSc3ccncc3)[C@H]2SC1` [Cephapirin sodium], for which the “scaled lipid accumulation score” value reads like this: (library stock concentration: 4.5 mM) no more than -0.001; under setting [1], no more than 0.
`CCOC(=O)c1ccc(N=Nc2ccc(O)c(CC(=O)O)c2)cc1`: the “scaled lipid accumulation score” value under setting [2] is no more than 0.
Regarding `CC#CCC(C)[C@H](O)/C=C/[C@@H]1[C@H]2C/C(=C/CCCC(=O)O)C[C@H]2C[C@H]1O` (stereo partly drawn) [5-cis Iloprost], under setting [2], the “scaled lipid accumulation score” value is 0.135.
Take `CCCCC[C@H](O)/C=C/[C@@H]1[C@H]2C/C=C\CCCC(=O)O[C@H]2C[C@H]1O` [Prostaglandin F2.alpha. 1,9-lactone]: the “scaled lipid accumulation score” value under setting [2] was no more than 0.
With `CCN(CCO)CCCOc1ccc2c(Nc3cc(CC(=O)Nc4cccc(F)c4)[nH]n3)ncnc2c1` [Barasertib (AZD1152-HQPA)], the “scaled lipid accumulation score” value under setting [3] is no more than 0 and the “scaled lipid accumulation score” value under setting [1] was no more than 0.
For the compound `COc1ccc(Cl)cc1NC(=O)Nc1cc(C)nc2ccccc12` [IGF-1R Inhibitor II], the “scaled lipid accumulation score” value under setting [3] was 0.188.
As to `CCn1cc(NC(=S)Nc2cc(Cl)ccc2OC)c(C(N)=O)n1`, the “scaled lipid accumulation score” value runs as follows: under setting [3], no more than -0.009; under setting [1], 0.111.
For `COc1ccc(Cl)cc1NC(=O)Nc1cc(C)nc2ccccc12` [listing 1 of 2 here], the “scaled lipid accumulation score” value was 0.097 under setting [3] and 0.391 under setting [1].
Regarding `COc1ccc(Cl)cc1NC(=O)Nc1cc(C)nc2ccccc12` [listing 2 of 2 here], under setting [1], the “scaled lipid accumulation score” value was 1.1 (active).
On to `O=C(CCSCc1ccco1)NNC(=O)N1Cc2ccccc2Oc2ccc(Cl)cc21`, for which the “scaled lipid accumulation score” value under setting [1] is no more than 0.
The same measure, in the same setting: the result for `CC1CCN=C(N)S1` (stereo not given) [AMT hydrochloride] reads 0.018; that for `CC1CCN=C(N)S1` (stereo not given), no more than 0.
For the compound `O=C(c1ccc(Nc2nccc(-c3cc4ccccc4s3)n2)cc1)N1CCC(N2CCCC2)CC1`, under setting [1], the “scaled lipid accumulation score” value is 0.18.
On to `O=C(c1cncc(Br)c1)N1CCC(N2CCCC2)CC1`, for which the “scaled lipid accumulation score” value runs as follows: under setting [4], no more than 0; under setting [5], no more than 0; under setting [6], no more than 0; under setting [3], no more than -0.009; under setting [1], no more than 0.
As to `O=C(c1ccc(Nc2nccc(-c3cc4ccccc4s3)n2)cc1)N1CCC(N2CCCC2)CC1` [IKK-16 (IKK Inhibitor VII)] [listing 1 of 2 here], the “scaled lipid accumulation score” value under setting [3] was 1.04 (active).
Still for that read-out and setting: the result for `O=C(c1ccc(Nc2nccc(-c3cc4ccccc4s3)n2)cc1)N1CCC(N2CCCC2)CC1` [IKK Inhibitor VII] reads 1.06 (active).
As to `O=C(c1ccc(C(=O)N2CCC(N3CCCC3)CC2)c(Nc2ccccc2)c1)N1CCC(N2CCCC2)CC1`, the “scaled lipid accumulation score” value is no more than 0 under setting [4]; no more than 0 under setting [5]; no more than 0 under setting [6]; no more than 0 under setting [3]; 0.002 and ≤ 0 under setting [1].
With `O=C(c1ccc(Nc2nccc(-c3cc4ccccc4s3)n2)cc1)N1CCC(N2CCCC2)CC1` [IKK-16 (IKK Inhibitor VII)] [listing 2 of 2 here], the “scaled lipid accumulation score” value under setting [1] is 0.246.
Still for that read-out and setting: the result for `O=C(Cc1cccs1)N[C@@H]1C(=O)N2C(C(=O)[O-])=C(C[n+]3ccccc3)CS[C@H]12` [Cephaloridine] reads no more than 0.
For the compound `COc1ccc2cc([C@H](C)CO)ccc2c1` [Naproxol], the “scaled lipid accumulation score” value runs as follows: (library stock concentration: 9.2 mM) no more than 0; under setting [1], 0.031.
For the compound `O=c1cc(CN2CCOCC2)occ1OCCCCCSc1ccnc2cc(C(F)(F)F)ccc12`, the “scaled lipid accumulation score” value is no more than -0.009 under setting [3] and 0.475 under setting [1].
Regarding `CCCCC[C@H](O)/C=C/[C@H]1[C@H](O)CC(=O)[C@@H]1C/C=C/CCCC(=O)O` [5-trans Prostaglandin E2], the “scaled lipid accumulation score” value under setting [2] is no more than 0.
